From PubChem
Hits are enriched below; roughly 2.4% of the tested compounds scored in any of these assays.
Cruzain Triton: cruzain (T. cruzi) inhibition with detergent; Potency, µM, inactives show max response, negative = inhibition, hits mostly inhibitors; purified cruzain, Z-FR-AMC fluorescence, 0.01% Triton; P25779; 200,000 compounds, 0.43% hits;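 also: plate controls were neutral wells for no effect and buffer without enzyme for full effect; nearly all actives have a fitted effect of over 40% in size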
Target sequence (P25779 123-467 limits assumed): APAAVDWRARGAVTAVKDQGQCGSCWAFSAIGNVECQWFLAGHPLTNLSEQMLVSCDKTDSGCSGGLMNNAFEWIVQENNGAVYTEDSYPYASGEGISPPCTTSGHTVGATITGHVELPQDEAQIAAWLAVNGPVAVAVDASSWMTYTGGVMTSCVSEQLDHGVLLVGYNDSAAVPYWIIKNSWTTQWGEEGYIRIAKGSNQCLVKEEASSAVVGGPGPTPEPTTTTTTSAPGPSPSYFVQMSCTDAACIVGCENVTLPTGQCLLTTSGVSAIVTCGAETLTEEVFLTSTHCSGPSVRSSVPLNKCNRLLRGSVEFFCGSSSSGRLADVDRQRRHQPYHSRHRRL
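Enzyme 1.5 nM, Z-FR-AMC 2 uM, NaOAc 100 mM pH 5.5, DTT 5 mM, Triton X-100 0.01%; 15 min RT compound preincubation; kinetic ex360/em450, 60 s delta.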
Cruzain inh noDet: inhibitors of Trypanosoma cruzi cruzain without detergent; purified cruzain, Z-FR-AMC fluorescence, no detergent; Potency, µM, for inactives: max response, negative = inhibition, usual class: inhibitors; 200,000 compounds, 2.3% hits; P25779; AID 1476;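 also: plate controls were enzyme without inhibitor for no effect and buffer without enzyme for full effect; nearly all actives have a fitted effect of over 40% in size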
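Purified cruzain at 1.5 nM, pre-incubated 15 min with compound at room temperature in 100 mM sodium acetate pH 5.5, 5 mM DTT, 0.00005% Triton X-100. Reaction started with 2 uM Z-FR-AMC; AMC fluorescence increase over 60 s gives rate.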
The depositor's hits bear a star; ? = inconclusive. Calls follow the shape of the dose curve; as a rule, active = well fitted curve in the direction sought with a large enough effect; inconclusive = small, poorly fitted or top-dose-only effect, or another doubt; inactive = no such curve, though single readings can be large; an effect the other way counts as inactive or inconclusive. Potency is read from the fitted curve at half-maximal effect.

SMILES	Cruzain Triton	Cruzain inh noDet
COC(=O)N1CCC2(CC1)CN(C(=O)Nc1cccc(F)c1)C2	3.5%	11.4%
CCOC(=O)C(=O)NCC(c1cccnc1)N1CCN(c2ccccc2)CC1 (stereo not given)	-5.3%	10.4%
COc1ccccc1-c1cc(-c2ccc(C)cc2)nc(SCc2nnc(-c3ccccc3)o2)c1C#N	-0.1%	3.98µM*
COc1cccc(-c2nc(CS(=O)(=O)CC(=O)N3CCN(c4ccccc4)CC3)c(C)o2)c1	-2.8%	?
COc1ccc2[nH]cc(CCN=C(NC(=O)c3cccc(Cl)c3)Nc3nc(C)cc(C)n3)c2c1	-1.3%	-28.7%
COc1ccc(-c2cc(-c3ccccc3)nc(SCC(=O)Nc3ccccc3F)c2C#N)cc1	0.8%	-6.4%
C=CC1=C(C)C2=Cc3c(C=C)c(C)c4[n]3[Sn+2][n]3c(c(C)c(CCC(=O)O)c3=CC3=NC(=C4)C(C)=C3CCC(=O)O)=CC1=N2	-9.7%	?
O=C(CSc1oc(-c2ccc(F)cc2)nc1S(=O)(=O)c1ccccc1)c1ccc(Cl)cc1	-4.5%	31.6µM*
CC(/C=C/c1ccc(O)cc1)=N/O	22.4µM*	7.94µM*
Cc1ccc(N/N=C(\Cc2nc3ccccc3[nH]2)c2ccccc2)cc1	-3.0%	25.1µM*
COc1ccc(C=O)cc1	7.7%	5.5%
COc1ccccc1NC(=O)c1ccc(CN2C(=O)C(C)=C(c3ccc(C)c(C)c3)S2(=O)=O)cc1	-3.8%	31.6µM*
COc1ccc(-n2ncc3c2ncn2nc(Cc4ccccc4)nc32)cc1	-0.7%	-10.0%
COc1cc(OC)c(NC(=O)c2cn(C3CCCC3)c(=O)c3c2c2ccccc2n3C)cc1Cl	-2.0%	4.3%
COc1cc(C(=O)Nc2nc(-c3cc(C)ccc3C)c(C)s2)ccc1OCC(=O)Nc1ccc(F)cc1	-5.1%	20µM*
N#CCC(=N)N1CCN(c2ccccc2Cl)CC1	-3.1%	25.1µM*
Cc1cccc(C2=NN(c3ccccc3)[C@H](CO)[C@H]2C)c1	-1.6%	35.5µM*
COc1ccc(-c2cc(-c3cccs3)c(C#N)c(SCC(=O)NCc3ccccc3OC)n2)cc1	5.7%	?
Cn1c(=O)c(C(=O)c2ccccc2)nc2ccccc21	-2.1%	-7.5%
COc1cc(Cl)c(C)cc1NC(=O)CNC(=O)Cn1ccc2ccccc2c1=O	0.5%	0.1%
CCCSc1nc2c(cnn2-c2ccc(F)cc2)c(=O)[nH]1	-5.5%	0.4%
CC12CCC(C(=O)N(CSC(=S)N/N=C\c3ccccc3Cl)C1=O)C2(C)C (stereo not given)	2.8%	15.8µM*
COc1ccc(C(=O)N/N=C/c2ccc(OC(=O)c3ccccc3)cc2)cc1	0.2%	?
CCOc1ccc(C2C(C(=O)Nc3ccccc3C)=C(C)Nc3nnnn32)cc1 (stereo not given)	-1.3%	-5.2%
CCOc1ccc(C2CC(=O)Nc3c2c(=O)nc(SCc2ccccc2C)n3C)cc1OC (stereo not given)	-1.8%	18.7%
SMILES	Cruzain Triton	Cruzain inh noDet
CCOC(=O)c1cccc(NC(=O)CC(c2cc(OC)c(OC)c(OC)c2)N2Cc3ccccc3C2=O)c1 (stereo not given)	-6.0%	?
CCc1cc2c(N=Nc3c(O)[nH]c4ccccc34)ncnc2s1	-1.5%	-13.7%
Cc1cccc(NS(=O)(=O)c2ccc(Cl)c(C(=O)Nc3ccccc3C)c2)c1	-6.1%	1.0%
CCOc1ccc2c(c1)C(c1ccc(C)cc1)=NNC(c1ccc(OC)cc1)=N2	-2.3%	15.8µM*
COc1ccccc1-c1noc(-c2ccc(N3CCN(c4ccccc4)CC3)c([N+](=O)[O-])c2)n1	-2.1%	?
Cc1ccc(-c2ccc(C(=O)NCc3ccc(Cl)cc3)o2)c2ccccc12	?	25.1µM*
Cc1ccc(Cl)cc1Nc1nc(-c2sc(NC(=O)c3cccc(Cl)c3)nc2C)cs1	11.1%	3.98µM*
O=C(CSc1nnc(-c2cccs2)o1)Oc1ccc(Cl)cc1	-3.3%	-12.3%
Cc1ccc(CO)cc1	1.6%	-5.8%
COc1cccc(/C=C2\N=C(c3c(-c4ccccc4)noc3C)OC2=O)c1OC	-6.6%	8.9%
CCc1ccc(OCC(=O)NC(=S)Nc2ccc(C)cc2C)c(Br)c1	6.0%	12.6µM*
COc1ccc(OC)c(-c2csc(NC(=O)CSc3ccccc3)n2)c1	-6.1%	3.8%
CCOC(=O)N1CCc2c(sc3c2c(=O)n(CCc2ccccc2)c(=O)n3Cc2ccc(F)cc2)C1	-0.8%	-15.1%
Cc1cccc(CSc2nc(N)c(C#N)c(-c3cccs3)c2C#N)c1	-5.1%	25.1µM*
COc1ccc(NC(=O)c2ccc(CN(c3cc(Cl)ccc3C)S(=O)(=O)c3ccccc3)cc2)cc1OC	1.4%	?
COc1ccc(C2C=C(C34CC5CC(CC(C5)C3)C4)NC(=S)N2)cc1 (stereo not given)	-3.3%	25.1µM*
COc1ccc(-c2cc(C(=O)OCC(=O)c3cccc([N+](=O)[O-])c3)c3cc(C)ccc3n2)cc1	1.2%	10µM*
Cc1cccc(C)c1NC(=O)COc1ccc2c(C)c(Cc3ccccc3)c(=O)oc2c1C	-4.5%	12.6µM*
O=C1N[C@H](Cc2ccccc2)C(=O)N1Cc1cccc2ccccc12	0.4%	-13.1%
